Measurements published in the supplement of paper PMC9694430.
“And” between values parts separate entries of the source, which are not always exact repeats. Identical values can stand only once.

Experiments:
Test in all cases: thermal shift delta Tm vs DMSO control; higher = stronger stabilization (binding)
Details in all cases: 12.5 µM; protein concentration 2 µM
[1] = tested on: LOC_OS02G45750-cb003
Summary of the method: (§1)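 Thermal shift values come from differential scanning fluorimetry on purified rice kinase domains made in E. coli, with melting temperatures obtained from Boltzmann fits. Samples of 19.5 μl held 2 μM kinase, 100 mM potassium phosphate pH 7.5, 150 mM NaCl, 10% glycerol, 5 × SYPRO Orange and compound in DMSO, and were heated from 25°C to 95°C at 0.05°C/s. Each shift is a triplicate mean relative to the DMSO-only protein sample.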

[2] = tested on: LOC_OS02G54510-cb004
Summary of the method: as §1

[3] = tested on: LOC_OS03G04050-cb001
Summary of the method: as §1

[4] = tested on: LOC_OS03G12390-cb001
Summary of the method: as §1

[5] = tested on: LOC_OS03G27990-cb004
Summary of the method: as §1

[6] = tested on: LOC_OS03G50450-cb001
Summary of the method: as §1

[7] = tested on: LOC_OS03G50810-cb003
Summary of the method: as §1

[8] = tested on: LOC_OS04G35114-cb001
Summary of the method: as §1

[9] = tested on: T1, LOC_OS04G38480-cb003
T1 sequence (whole entry): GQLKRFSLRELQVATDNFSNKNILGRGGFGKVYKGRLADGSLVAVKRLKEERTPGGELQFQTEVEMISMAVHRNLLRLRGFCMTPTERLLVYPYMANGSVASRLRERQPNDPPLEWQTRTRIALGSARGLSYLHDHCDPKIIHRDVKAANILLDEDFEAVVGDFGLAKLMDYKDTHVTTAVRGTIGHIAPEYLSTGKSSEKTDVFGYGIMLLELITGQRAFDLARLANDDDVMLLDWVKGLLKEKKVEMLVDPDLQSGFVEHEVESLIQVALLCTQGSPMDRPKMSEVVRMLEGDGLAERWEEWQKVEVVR
Summary of the method: as §1

[10] = tested on: T2, LOC_OS04G41100-cb001
T2 sequence (whole entry): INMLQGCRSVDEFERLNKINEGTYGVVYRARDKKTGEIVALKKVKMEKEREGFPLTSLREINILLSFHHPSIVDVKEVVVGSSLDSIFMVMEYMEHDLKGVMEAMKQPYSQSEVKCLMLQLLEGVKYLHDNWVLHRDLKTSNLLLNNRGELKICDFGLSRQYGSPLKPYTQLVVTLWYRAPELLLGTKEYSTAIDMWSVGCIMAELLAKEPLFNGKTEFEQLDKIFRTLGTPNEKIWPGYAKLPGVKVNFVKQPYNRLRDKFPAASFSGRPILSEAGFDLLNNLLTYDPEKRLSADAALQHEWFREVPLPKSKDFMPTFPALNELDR
Summary of the method: as §1
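Note: purified Escherichia coli-expressed rice kinase domain construct.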

SMILES	thermal shift delta Tm [1]	thermal shift delta Tm [2]	thermal shift delta Tm [3]	thermal shift delta Tm [4]	thermal shift delta Tm [5]	thermal shift delta Tm [6]	thermal shift delta Tm [7]	thermal shift delta Tm [8]	thermal shift delta Tm [9]	thermal shift delta Tm [10]
CNC(=O)c1cc(Oc2ccc(NC(=O)Nc3ccc(Cl)c(C(F)(F)F)c3)cc2)ccn1 [Sorafenib]	4.5 °C	1.47 °C	0.48 °C	1.7 °C	0.3 °C	1.22 °C	1.02 °C	1.71 °C	3.55 °C	0.99 °C
O=C(c1cccc(Cl)c1F)N1CCN(Cc2cccc(Nc3nccs3)n2)CC1	0.38 °C	0.15 °C	0.55 °C	0.36 °C	0.38 °C	0.14 °C	1.09 °C	7 °C	2.88 °C	0.42 °C
CC(C)Nc1cc(-c2c[nH]c(C(=O)N[C@H](CO)c3cccc(Cl)c3)c2)c(Cl)cn1	0.06 °C	0.08 °C	0.57 °C	1.86 °C	0.44 °C	0.2 °C	0.3 °C	1.54 °C	1.63 °C	1.97 °C
CN1CCN(c2ccc(Nc3cc(-c4cccc(-n5ccc6cc(C7CC7)cc(F)c6c5=O)c4CO)cn(C)c3=O)nc2)CC1	0.34 °C	-0.3 °C	0.53 °C	-0.21 °C	0.57 °C	0.67 °C	0.5 °C	0.26 °C	1.08 °C	0.45 °C
COc1ccc(S(=O)(=O)N(C(C)=O)c2ccccc2/C=C/c2cc[n+]([O-])cc2)cc1	-0.35 °C	-0.24 °C	0.19 °C	0.13 °C	-0.03 °C	0.17 °C	0.09 °C	0.01 °C	0.55 °C	0.61 °C
CCNc1nc(Nc2cc(F)c(C(=O)N3CCOCC3)cc2OC)ncc1C(F)(F)F	1.06 °C	0.23 °C	0.41 °C	0.25 °C	0.28 °C	0.95 °C	0.82 °C	1.17 °C	1.15 °C	0.43 °C
CCCS(=O)(=O)Nc1ccc(F)c(C(=O)c2c[nH]c3ncc(Cl)cc23)c1F	1.97 °C	1.14 °C	0.77 °C	0.99 °C	0.46 °C	0.97 °C	0.43 °C	1.85 °C	0.12 °C	0.83 °C
CCNC(=O)Nc1ccc(-c2nc(N3CCOC[C@@H]3C)c3c(n2)C(C)(C)S(=O)(=O)C3)cc1	0.42 °C	0.08 °C	0.36 °C	0.06 °C	0.16 °C	0.41 °C	0.16 °C	0.29 °C	1.39 °C	0.2 °C
O=C(c1ccc(/C=C/c2n[nH]c3ccccc23)cc1)N1CCNCC1	14 °C	0.61 °C	0.27 °C	6.79 °C	6 °C	4.25 °C	4.42 °C	8.77 °C	2.61 °C	0.96 °C
O=c1sn(-c2cccc3ccccc23)c(=O)n1Cc1ccccc1 [Tideglusib]	0 °C	0.35 °C	0.13 °C	-1.57 °C	0.89 °C	0.32 °C	-0.5 °C	2.38 °C	0.78 °C	0.34 °C
COC(=O)N[C@@H](C)CNc1nccc(-c2cn(C(C)C)nc2-c2cc(Cl)cc(NS(C)(=O)=O)c2F)n1 [Encorafenib (LGX818)]	0.44 °C	-0.06 °C	0.22 °C	-0.2 °C	0.34 °C	0.01 °C	0.12 °C	0.62 °C	0.49 °C	1.63 °C
COc1ccc(C(=O)Nc2sc3c(c2C(N)=O)CCCC3)cc1OC	3.21 °C	0.13 °C	0.38 °C	0.22 °C	0.12 °C	0.38 °C	1.2 °C	3.8 °C	3.31 °C	0.28 °C
CCOC(=O)c1cnc2ccc(-c3cncc(NS(=O)(=O)c4ccccc4)c3)cn12	1.34 °C	0.07 °C	0.25 °C	0.45 °C	0.16 °C	0.7 °C	0.65 °C	1.78 °C	1.81 °C	0.65 °C
Cc1cc(Nc2cc(CN3CCOCC3)c3nc(C)c(Cc4ccc(Cl)cc4F)n3n2)n[nH]1	3.56 °C	3.12 °C	-0.22 °C	1.36 °C	0.01 °C	0.47 °C	4.81 °C	2.03 °C	2.46 °C	3.22 °C
COc1cccc(-n2c(=O)[nH]c3cc(Cl)n(-c4ccc(-c5cccc(OC)c5O)cc4)c3c2=O)c1	0.85 °C	0.06 °C	0.3 °C	0.12 °C	0.42 °C	0.22 °C	0.35 °C	0.59 °C	1.27 °C	0.29 °C
COc1cc(C(=O)N2CCC(N3CCN(C)CC3)CC2)ccc1Nc1ncc2c(n1)N(C)c1ccccc1C(=O)N2C	1.73 °C	0.29 °C	0.41 °C	3.59 °C	0.46 °C	0.37 °C	0.68 °C	0.65 °C	3.81 °C	0.27 °C
CN(c1ncccc1CNc1nc(Nc2ccc3c(c2)CC(=O)N3)ncc1C(F)(F)F)S(C)(=O)=O	6.83 °C and 7.06 °C	1.05 °C and 1.09 °C	0.54 °C and 0.38 °C	3.95 °C and 4.88 °C	2.23 °C and 2.44 °C	2.36 °C and 2.48 °C	3.64 °C and 4.1 °C	4.17 °C and 4.61 °C	1.77 °C and 2.12 °C	1.82 °C and 1.92 °C
O=C(Nc1cccnc1)c1cc(-c2ccnc(F)c2)ccc1OCc1ccccc1	1.01 °C	0.22 °C	0.77 °C	4.48 °C	0.39 °C	0.36 °C	0.76 °C	0.97 °C	1.76 °C	0.25 °C
O=C(NCCCNc1nc(Nc2cccc(NC(=O)N3CCCC3)c2)ncc1I)c1cccs1	14.3 °C	1.24 °C	0.97 °C	7.32 °C	0.57 °C	6.67 °C	6.52 °C	7.01 °C	3.4 °C	2.91 °C
CCCNC(=O)Nc1ccc(Oc2ncnc3cc(OC)c(OC)cc23)cc1Cl	-0.23 °C	-0.21 °C	-0.21 °C	0.74 °C	-0.33 °C	-0.08 °C	0.49 °C	0.48 °C	-0.17 °C	-0.34 °C
Oc1cccc(-c2nc(N3CCOCC3)c3oc4ncccc4c3n2)c1	-0.07 °C	-0.06 °C	0.32 °C	0.43 °C	0.03 °C	0.47 °C	0.16 °C	0.22 °C	1.17 °C	0.89 °C
Cn1c2ccccc2c2c3c(c4c5ccccc5n(CCC#N)c4c21)CNC3=O	5.83 °C	0.92 °C	0.61 °C	2.98 °C	1.85 °C	1.84 °C	6.02 °C	11.6 °C	2.74 °C	0.46 °C
CC[C@@](C)(Nc1ccnc(-c2c[nH]c3ncccc23)n1)C(=O)NCC(F)(F)F [Decernotinib (VX-509)]	1.82 °C	0.32 °C	0.47 °C	0.52 °C	0.33 °C	0.54 °C	1.35 °C	1.32 °C	3.52 °C	0.25 °C
Cc1nc(Nc2n[nH]c3c2CN(C(=O)N[C@H](CN(C)C)c2ccccc2)C3(C)C)c2sccc2n1	0.94 °C	0.82 °C	0.62 °C	3.19 °C	0.55 °C	0.78 °C	1.44 °C	3.07 °C	0.43 °C	0.63 °C
